A short description of assay [1]: stimulators of nuclear beta-catenin in C2C12, primary screen, imaging, WNT3A-conditioned medium, mouse C2C12, NPC library (AID 1117326; in the data active = nuclear beta-catenin stimulation mostly above about 4.2%, no sharp cut-off; inactive = mostly below about 10%). The note with it: stronger effect = higher value.
The nature of assay [2]: stimulators of insulin release from INS-1E, primary screen, cell-based, 5 mM glucose, NPC library (AID 1117329;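 active = compound raises insulin release from rat beta cells at 5 mM glucose, no numeric limit stated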). The note with it: rat INS-1E insulin secretion, at 10 µM, stronger effect = higher value.
Assay [3] is described as follows: growth inhibition of GSK3B-pretreated HCT116 cells – cell-based, CellTiter-Glo, 0.2 to 20 µM (AID 1117336;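 active = compounds lowering colon cancer cell viability after pretreatment blocking the GSK3B kinase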). The note with it: HCT116 viability after GSK3B inhibitor, at 20 µM, stronger effect = higher value. For orientation: ATP-based viability assays read luminescence as a measure of living cells.
Assay [4] can be described thus: inhibition of endothelial tube formation, primary screen, imaging, VEGF stimulated, CD31 staining, tube area, NPC library (AID 1117340;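 active = compound that reduces growth-factor-driven endothelial tube area in a mixed cell culture, no cutoff stated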). The settings on record: VEGF-stimulated ADSC/ECFC co-culture, at 10 µM, stronger effect = higher value.
The nature of assay [5]: glucagon-like peptide 1 release enhancers, primary assay, NCI-H716 cell line, NPC library (AID 1117341;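 active = compound raises GLP1 secretion from the human gut endocrine cells, with no numeric limit stated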). The note with it: NCI-H716 cells, at 10 µM, stronger effect = higher value.
A short description of assay [6]: HCT116 colon cancer cell growth inhibition, primary screen, CellTiter-Glo luminescence, NPC library (AID 1117342;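 active = compounds that lower survival of HCT116 colon cancer cells in the luminescence readout, no numeric limit stated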). The note with it: at 20 µM (top of the series).
The nature of assay [7]: CellTiter-Glo luminescent readout of SW480 viability loss, NPC library primary (AID 1117343;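 active = compounds that lower viability of the colon cancer cells in the luminescence readout, with no numeric limit stated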). The note with it: CellTiter-Glo luminescence; at 20 µM (top of the series) unless noted.
Assay [8] in a line: decreased DLD-1 cellular survival, CellTiter-Glo luminescent readout, NPC compound collection, primary HTS (AID 1117346;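 active = compounds that lower survival of DLD-1 colon cancer cells in the luminescence readout, no cutoff given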). The note with it: DLD-1 viability, CellTiter-Glo luminescence; at 20 µM (top of the series).
The nature of assay [9]: sensitizers of A549 cells to miR-34 induction, primary screen, imaging, A549 dox-inducible miR-34, nuclei and caspase counts (AID 1347080;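 active = compounds whose cell count with miR-34 switched on is under 0.7 times the count with it off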). The settings on record: A549 miR-34 inducible, Hoechst nuclei count, 48 h.
Assay [10] can be described thus: phospholipid biosynthesis inhibitors in animal cells, primary screen, cell-based, LOPAC library, screen 4 (AID 1347384). The note with it: phospholipid biosynthesis inhibition screen, at 10 µM.
Assay [11] is described as follows: viability rescue of complex I mutant cybrids, primary screen, cell-based, galactose medium, ATP luminescence (AID 1645843;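 active = z-score of at least 1.8 in each of two replicates, scored against plate mean and spread of sample wells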;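 note: positive z means more ATP and so rescue of galactose-driven cybrid death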). The settings on record: complex I mutant cybrid cells, 72 h, stronger effect = higher value.
In assay [12] the test system is Hepatitis C virus NS3 helicase. As to the kind of experiment: HCV NS3 helicase inhibitors, primary screen, biochemical, fluorescence polarization, LOPAC1280 library (AID 687035; in the data active = inhibition above about 37%). The settings on record: Purified HCV NS3 helicase, Cy5-dT15 ssDNA binding fluorescence polarization; stronger effect = higher value; concentration not given here. (Polarisation of emitted light reports the rotation of a fluorescent probe.)

Assay [13] can be described thus: Cy5 fluorescence quenching or enhancement artefacts, artefact control for HCV NS3 helicase inhibitor project, biochemical, LOPAC1280 (AID 687037). The note with it: Cy5-DNA-NS3h complex fluorescence interference counterscreen. Background: Counterscreens check selectivity or assay interference.
In assay [14] the target is NAD(+) hydrolase SARM1 (Homo sapiens) (UniProt Q6SZW1). As to the kind of experiment: SARM1 TIR NADase inhibitors, cell lysate, NAD-Glo luminescence (AID 1508614;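 active = compound whose remaining NAD level is above about 45 nM, limit read from the data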;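 note: higher remaining NAD means stronger inhibition of SARM1 NADase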). The note with it: SAM-TIR HEK293T lysate NADase, at 1 µM, stronger effect = higher value.
A short description of assay [15]: survival rescue of mitochondrial mutant cells in low glucose, primary screen, MELAS cybrids, Rieske KO mouse fibroblasts, CellTiter-Glo (AID 1508586;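 active = mean z-score across replicates of 1.96 or higher in either the MELAS or the Rieske mutant cell line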;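 note: z relative to plate mean and SD of compound and empty wells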).
Where [16] appears, read: stronger effect = lower value, cell number ratio, induced over uninduced.
Setting [17] is: measured here: relative caspase fold change +Dox/-Dox.
Setting [18] is: measured here: total cells with miR-34 induction, stronger effect = lower value.
Where [19] appears, read: measured here: total cells without miR-34 induction.

This is an account of results in PubChem BioAssay.

“And” between values parts separate entries of the source, which are not always exact repeats. Identical values can stand only once. The source made the active and inactive calls. Unless noted, the rule behind the calls is not given here.

NAD(+) hydrolase SARM1 (Homo sapiens), sequence (Q6SZW1 whole entry, looked up): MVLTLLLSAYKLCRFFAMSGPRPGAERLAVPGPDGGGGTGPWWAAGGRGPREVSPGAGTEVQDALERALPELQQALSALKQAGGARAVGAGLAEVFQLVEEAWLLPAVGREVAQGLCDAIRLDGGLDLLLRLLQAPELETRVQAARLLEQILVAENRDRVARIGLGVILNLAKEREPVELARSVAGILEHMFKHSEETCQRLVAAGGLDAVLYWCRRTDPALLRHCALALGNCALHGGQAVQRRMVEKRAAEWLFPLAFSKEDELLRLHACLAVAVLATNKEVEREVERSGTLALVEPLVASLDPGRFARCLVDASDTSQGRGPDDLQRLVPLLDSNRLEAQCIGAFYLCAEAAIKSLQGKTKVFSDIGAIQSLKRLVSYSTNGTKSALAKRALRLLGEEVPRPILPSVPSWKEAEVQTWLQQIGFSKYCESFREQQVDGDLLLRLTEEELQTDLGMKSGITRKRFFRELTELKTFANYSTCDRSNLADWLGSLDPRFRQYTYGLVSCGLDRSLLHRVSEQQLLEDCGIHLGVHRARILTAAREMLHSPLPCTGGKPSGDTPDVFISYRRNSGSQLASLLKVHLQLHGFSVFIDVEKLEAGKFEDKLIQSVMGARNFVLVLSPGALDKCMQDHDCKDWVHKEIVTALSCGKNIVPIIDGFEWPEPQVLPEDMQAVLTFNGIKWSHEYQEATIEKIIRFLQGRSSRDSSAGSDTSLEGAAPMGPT

With `O=C1NC(=O)[C@@]2(CCOc3ccc(F)cc32)N1`, the nuclear beta-catenin stimulation in assay [1] (at 10 µM) was -1.1% (inactive); in assay [1] (stimulation, at 2 µM) it was 0.6%. Moreover, the insulin secretion stimulation in assay [2] was 1.1% (inactive). For the same molecule, the viability decrease in assay [3] is -5.9% (inactive). In addition, in assay [4], the tube area decrease was -2.4% (inactive). Further, in [5], the GLP1 secretion stimulation was 0% (inactive). Also, the inhibition of viability in assay [6] was 4.6% (inactive). In addition, the viability decrease (inhibition) in assay [7] was -5.9% (inactive); in [8], -7.9% (inactive). Moreover, the fold change is 0.973 (inactive) in assay [9] (setting [16]) and 1.69 in assay [9] (setting [17]). For the same molecule, the results for the cell count in [9] (setting [18]) and in [9] (setting [19]) were 9980 and 10300, respectively. The molecule was called inactive in assay [10]. In addition, the z-score in assay [11] is 0.695 (inactive).
On to `NC(N)=NCCC[C@H](N)C(=O)O`, for which, in [12], the inhibition (commonly the relative decrease from the control value, in per cent) is -3% (inactive). The fluorescence ratio (interference) in assay [13] is 1 (inactive). Also, the nuclear beta-catenin stimulation in [1] (at 10 µM) is -0.2% (inactive); in assay [1] (stimulation, at 2 µM) it was 2.5%. Also, the insulin secretion stimulation in [2] is 0.9% (active). In addition, in [3], the viability decrease was 2.3% (inactive). Moreover, the tube area decrease in assay [4] was -23.7% (inactive). Also, in assay [5], the GLP1 secretion stimulation is 2.9% (inactive). For the same molecule, the inhibition of viability in assay [6] was -16.4% (inactive). In addition, the viability decrease (inhibition) in assay [7] was 8.2% (inactive); in [8], 0% (inactive). Besides, the fold change in [9] (setting [16]) was 0.976 (inactive); in assay [9] (setting [17]) it was 1.65. Also, the cell count was 10400 in assay [9] (setting [18]) and 10700 in [9] (setting [19]). For the same molecule, the result in [10] was inactive. In addition, the remaining NAD in assay [14] is 10 nM (inactive). For the same molecule, the z-score in [11] is 0.285 (inactive).
Consider `O=S(=O)(O)Oc1ccc(C(c2ccc(OS(=O)(=O)O)cc2)c2ccccn2)cc1`, for which the nuclear beta-catenin stimulation is -1.8% (inactive) in [1] (at 10 µM) and 1.7% in assay [1] (stimulation, at 2 µM). Further, the insulin secretion stimulation in [2] is -1.2% (inactive). Further, the viability decrease in [3] was -2.3% (inactive). In addition, in assay [4], the tube area decrease was 11.8% (inactive). In assay [5], the GLP1 secretion stimulation was 1.3% (inactive). Moreover, the inhibition of viability in [6] was -5.5% (inactive). Also, the viability decrease (inhibition) was -2.2% (inactive) in assay [7] and -5.9% (active) in [8]. Further, the fold change in [9] (setting [16]) was 0.9 (inactive); in assay [9] (setting [17]) it was 1.41. For the same molecule, the cell count in [9] (setting [18]) stood at 8720; in assay [9] (setting [19]), 9690. The z-score in [15] (MELAS cybrid survival, CellTiter-Glo 48 h, stronger effect = higher value) is -0.185 (inactive); in [15] (Rieske KO mouse fibroblast survival, CellTiter-Glo 72 h), -0.14.
As to `COc1ccc(CCN(C)CCCC(C#N)(c2cc(OC)c(OC)c(OC)c2)C(C)C)cc1OC` (configuration not stated), the inhibition in [12] is -1% (inactive). Also, the fluorescence ratio (interference) in assay [13] was 1 (inactive). The nuclear beta-catenin stimulation in assay [1] (at 10 µM) is 1% (inactive); in assay [1] (stimulation, at 2 µM), 0.7%. In addition, in assay [2], the insulin secretion stimulation is 0.45% (inactive). Further, the viability decrease in assay [3] is -1.5% (inactive). In assay [4], the tube area decrease was 6.2% (inactive). For the same molecule, the GLP1 secretion stimulation in assay [5] was 5.2% (inactive). The inhibition of viability in assay [6] was 18.9% (inactive). The viability decrease (inhibition) in [7] is 22% (inactive); in assay [8], 4.6% (inactive). Also, the fold change in assay [9] (setting [16]) was 1.02 (inactive) and 0.953 (inactive); in assay [9] (setting [17]), 0.481 and 1.24. Further, the cell count in assay [9] (setting [18]) was 9650 and 5610; in [9] (setting [19]), 9490 and 5880. Further, the molecule was called inactive in [10]. In addition, in assay [11], the z-score is -0.635 (inactive).
As to `O=c1[nH]c(=O)n([C@H]2C[C@H](O)[C@@H](CO)O2)cc1Br`, the inhibition in [12] is -1% (inactive). For the same molecule, the fluorescence ratio (interference) in assay [13] was 1 (inactive). Also, the nuclear beta-catenin stimulation in [1] (at 10 µM) was 0.6% (inactive); in [1] (stimulation, at 2 µM) it was -1.1%. Also, the insulin secretion stimulation in assay [2] is 0.6% (inactive). Besides, in assay [3], the viability decrease is 17.6% (inactive). Further, in assay [4], the tube area decrease is 54.6% (active). In [5], the GLP1 secretion stimulation was 0.6% (inactive). In assay [6], the inhibition of viability is 14.8% (inactive). The viability decrease (inhibition) in [7] is 18.4% (inactive); in assay [8], 34.2% (inactive). Further, the fold change in [9] (setting [16]) was 0.769 (inactive); in assay [9] (setting [17]), 2.25. The values for the cell count in assay [9] (setting [18]) and in assay [9] (setting [19]) were 7520 and 9790, respectively. Besides, the outcome in assay [10] was inactive. Besides, the z-score in assay [11] is 5.63 (active).
